Drawing on PubChem BioAssay (NCI), this text covers growth for 40 compounds.

This is part of a sample that, as a whole, favours compounds with a hit. Of some 83,000 tested, about 20% had one in any assay.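 Results are percent growth after 48 hours of single-concentration exposure. 100 means growth as in untreated cells, lower positive values show inhibition; negative values down to -100 show cell death.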 Values without a mark were called inactive. Activity calls are given as the source filed them.

This experiment concerns HCT-15 colon. In words: NCI-60 one-dose screen, 48 h (100 = growth as untreated, 0 = no growth, -100 = all killed). The conditions noted are these: 10 µM. The method, then: Growth inhibition of the HCT-15 human tumor cell line is measured as a screen for anti-cancer activity. Cells are grown in 96 well plates and exposed to the test compound for 48 hours. Compounds are tested at a single concentration, which is 10^-5 M for most compounds. The reported endpoint is percent growth (GI% or GIPRCNT), where numbers from 0 - 100% represent growth inhibition, and numbers from -100% - 0 represent cell death. For example, a value of 40 represents 60% growth inhibition. A value of 0 means no net growth occurred over the course of the experiment. A value of -40 indicates 40% of cells at the beginning of the experiment died by the end of the experiment. A value of -100 means all cells are dead at the end of the experiment.
NCI-60 Human Tumor Cell Lines Screen was performed using the standard one-dose NCI protocol, which is described in more detail at https://dtp.cancer.gov/discovery_development/nci-60/default.htm.
Compounds with GIPRCNT values below 10 were considered active. Activity score was based on GIPRCNT using the following formula: […]
Score is 0 for GIPRCNT values of 100 or above, 50 for GIPRCNT values of 0, and 100 for GIPRCNT values of -100.
Take `C[C@]12CCC(=O)CC1CC[C@@H]1C2CC[C@@]2(C)C1CC[C@@H]2OC(=O)CC[Se][Se]CCC(=O)O[C@H]1CCC2[C@@H]3CCC4CC(=O)CC[C@]4(C)C3CC[C@@]21C` (stereo not given in full): the growth was 97.4%.
The result for `O=C(O)c1[nH]c(=O)[nH]c(=O)c1F` reads 93.6%.
Regarding `CN(C)P1(N(C)C)=NP(N(C)C)(N(C)C)=NP(N(C)C)(N(C)C)=N1`, the growth is 101%.
The result for `CC12CCC(=O)C=C1C(O)CC1C2CCC2(C)C(O)CCC12` (stereo not given) reads 106%; that for `C=CC(O)CN1CC1CC` (stereo not given), 102%.
On to `CC(=O)[O][Hg][c]1nc2c(c(=O)n(C)c(=O)n2C)n1C`, for which the growth is 107%.
`CCC[CH2][Sn]1([CH2]CCC)[O]C(=O)c2cccc([N+](=O)[O-])c2C(=O)[O]1`: the growth was -85.5% (active).
Under `C/C1=C/C(=O)O[C@@H]2C[C@@H](CC[C@H](C)/C=C\C=C\CC1)O[C@@](OCCc1ccccc1)([C@@H]1CSC(=O)N1)C2` stands 46.3%; under `COc1cc(C2(C#N)CCN(C)CC2)cc(OC)c1OC`, 97.2%; under `CNc1ccc(C(=O)CC(O)CCC(C)C2OC(=O)CC(O)CC(=O)CC(O)CC(O)CC(O)CC(O)CC3(O)CC(O)C(C(=O)OC)C(CC(O[C@@H]4O[C@H](C)[C@@H](O)[C@H](N)[C@@H]4O)/C=C/C=C/C=C/C=C/C=C/C=C/C=C/C2C)O3)cc1` (stereo not given in full), 41.8%.
With `CCC1([N+](=O)[O-])COP(=O)(NCc2cccnc2)OC1` (stereo not given), the growth is 104%.
Under `CC12CC[C@H](O)C=C1/C(=N/O)CC1C2CCC2(C)C1CC[C@@H]2O` (stereo not given in full) stands 97.9%.
Under `COc1cc(C2CC(=O)Nc3nc(N)[se]c32)c(OC)c2c1OCO2` (stereo not given) stands 101%.
Take `c1cnc2c(c1)ccc1ncccc12`: the growth was 110%.
Under `O=[N+]([O-])c1ccc2cnn(CSP(=S)(c3ccccc3)c3ccccc3)c2c1` stands 48.1%.
The result for `CC[C@]12C=CCN3CC[C@@]4(c5ccc(OC)cc5N(C)[C@H]4[C@@](O)(C(=O)OC)[C@@H]1OC(=O)CCCN1CCN(CCCC(=O)O[C@@H]4[C@]5(CC)C=CCN6CC[C@@]7(c8ccc(OC)cc8N(C)[C@H]7[C@@]4(O)C(=O)OC)[C@@H]65)CC1)[C@@H]32` reads -74.3% (active); that for `Cc1cc(N(CCCl)CCCl)ccc1C=Nc1ccc2ccccc2c1`, 79.7%.
As for `O=C1NC2(CCNCC2)Nc2ccccc21`, the growth is 113%.
Under `Cc1ccccc1O` stands 106%; under `CC[C@@]1(C2O[C@@H](C3O[C@@](O)(CC)[C@H](C)C[C@@H]3C)C[C@@H]2C)CC[C@H]([C@]2(C)CCC3(C[C@H](O)[C@@H](C)[C@@H]([C@H](C)[C@@H](OC)[C@H](C)C(=O)O)O3)O2)O1` (stereo not given in full), 11.5%.
Under `O=C(O)c1nn(Cc2ccc(Cl)cc2)c2ccccc12` stands 102%; under `O=CC(Br)C(Br)c1ccccc1` (stereo not given), 78.1%; under `CCC(/C=C(C)/C=C/C(=O)c1c(O)c(-c2ccc(O)cc2)c[nH]c1=O)CO` (stereo not given), 91.6%.
The result for `Cc1ccc(C(=O)C2CN(C)CCC2(O)c2ccc(C)cc2)cc1` (stereo not given) reads 103%; that for `NC(=O)C(Br)CBr` (stereo not given), -7.98% (active).
In the case of `CC(C)C1c2ccc(O)cc2Oc2nc(N)c(C#N)c(N)c21` (stereo not given), the growth was 107%.
For `COc1ccc(/C=C\c2cc(OC)c(OC)c(OC)c2)cc1N/C=C\C(=O)c1c[nH]c2ccccc12`, the growth is 12.5%.
The result for `[Cl][Hg][n]1cnc2c(Cl)c(Cl)c(Cl)cc21` reads 100%; that for `CC(C)[C@]12O[C@H]1[C@@H]1O[C@]13[C@]1(O[C@H]1C[C@H]1C4=C(CC[C@@]13C)C(=O)OC4)[C@@H]2OC(=O)OC(C)(C)C`, 8.8% (active); that for `O=S(=O)(c1ccc(Cl)cc1)C(Cl)(Cl)Cl`, 39%.
The result for `Nc1nc(N)c(-c2ccc(Cl)c(Cl)c2)c(/C=C/c2ccc(S(=O)(=O)F)cc2)n1` reads 77.9%.
As for `NC(=O)OCC(CO)(c1ccccc1)c1ccccc1`, the growth was 98.8%.
Under `O=C(CF)N(O)c1ccc(/C=C/c2ccccc2)cc1` stands 66.6%; under `COc1cc2c(cc1OC)CN(C)C(C)C2` (stereo not given), 102%; under `CC(=O)C1CCC2C3CC=C4CC(OC(=O)Cc5ccc(N(CCCl)CCCl)cc5)CCC4(C)C3CCC12C` (stereo not given), 99.5%.
With `CC[CH2][Pb]([CH2]CC)([CH2]CC)[O]C(=O)C(F)(F)F`, the growth was -88.2% (active).
Under `N#[N+]c1cnc([O-])[nH]c1=O` stands 89.1%; under `C[C@@H]1CC[C@@H]2[C@@H]1[C@H](OC(=O)/C=C/C1CCCCC1)[C@]1(C3CCCCC3)C[C@@H](OC(=O)CO)[C@@]2(C)O1`, 48.4%.
In the case of `CC(C)N=C(NC(C)C)N1CC1`, the growth is 110%.
The result for `NS(=O)(=O)c1nc[nH]c1[N+](=O)[O-]` reads 101%.
